{"source": "PubChem BioAssay (EPA / NIEHS)", "note": "Records with an inconclusive call do not appear. Calls of active or inactive are those of the source. Rule for the calls: active = hit-call score of the fitted dose curve at least 0.9, where 1 is the maximum; inconclusive = response in the unintended direction; inactive = score below 0.9."}
{"target": "Estrogen receptor (Homo sapiens) (UniProt P03372)", "sequence (P03372 whole entry, looked up)": "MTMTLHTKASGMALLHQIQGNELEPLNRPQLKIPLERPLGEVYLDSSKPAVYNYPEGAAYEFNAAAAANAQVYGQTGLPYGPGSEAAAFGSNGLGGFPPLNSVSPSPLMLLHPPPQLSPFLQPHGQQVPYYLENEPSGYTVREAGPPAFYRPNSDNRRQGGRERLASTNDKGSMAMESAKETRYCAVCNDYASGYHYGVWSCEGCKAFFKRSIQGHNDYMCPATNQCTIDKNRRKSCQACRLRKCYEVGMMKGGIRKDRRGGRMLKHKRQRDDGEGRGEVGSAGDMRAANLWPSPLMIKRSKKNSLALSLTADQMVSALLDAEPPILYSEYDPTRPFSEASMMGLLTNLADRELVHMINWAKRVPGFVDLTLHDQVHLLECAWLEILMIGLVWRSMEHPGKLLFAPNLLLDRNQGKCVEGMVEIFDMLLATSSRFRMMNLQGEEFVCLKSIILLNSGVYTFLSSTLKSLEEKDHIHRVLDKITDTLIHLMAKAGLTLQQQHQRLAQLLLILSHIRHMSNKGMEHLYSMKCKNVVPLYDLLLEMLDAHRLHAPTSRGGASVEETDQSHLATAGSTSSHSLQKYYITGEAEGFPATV", "assay": "CCTE_Deisenroth_AIME_384WELL_LUC_Active: CCTE's 384-well Estrogen Receptor Transactivation Assay with AIME metabolic competence (ERTA luciferase; metabolism positive), Deisenroth Lab (AID 2284030)", "method": "CCTE_Deisenroth_AIME_384WELL (AIME metabolism assay) is a cell-based, single-readout assay that uses VM7Luc4E2, a human mammary gland/breast cell line, with measurements taken at 24 hour after chemical dosing in a 384-well plate.CCTE_Deisenroth_AIME_384WELL_LUC_Active is one of four assay components measured or calculated from the CCTE_Deisenroth_AIME_384WELL assay. It is designed to make measurements of luciferase induction, a form of inducible reporter, as detected with bioluminescence signals by luciferase-coupled ATP quantitation technology.CCTE_Deisenroth_AIME_384WELL_LUC_Active is a component of the CCTE_Deisenroth_AIME_384WELL assay that measures the effect of retroftting the VM7Luc ERTA assay with the Alginate Immobolization of Metabolic Enzymes (AIME) metabolism method. AIME is optimized to impart phase I hepatic metabolism using phenobarbital/beta-naphthoflavone induced hepatic S9 from male Sprague Dawley rats. Parent chemicals are incubated for 2 hours in the AIME assay prior to transfer to the VM7Luc ERTA assay plate. […] This endpoint evaluates reporter induction in metabolism positive mode. Using a type of inducible reporter in VM7Luc cells, gain-of-signal activity can be used to understand changes in the reporter gene as they relate to xenobiotic metabolism and the gene ESR1. This assay endpoint, CCTE_Deisenroth_AIME_384WELL_LUC_Active, was analyzed in the positive analysis fitting direction relative to 17beta-estradiol as the positive control in the ERTA assay. To generalize the intended target to other relatable targets, this assay endpoint is annotated to the nuclear receptor intended target family, where the subfamily is steroidal.\nThe AIME procedure consists of a preparative \"pre-stamping\" step using a barium chloride/poly-L-lysine (PLL) solution followed by \"stamping\" the lid in alginate-hepatic S9 (metabolism positive) or alginate-water (metabolism negative) to form microspheres. Once stamping is completed, the AIME lids are placed in duplicate microplates (metabolism positive or negative) containing chemical solutions and incubated for two hours to facilitate metabolic reactions. The conditioned medium, containing parent chemical or metabolites, is then transferred to the cell-based VM7Luc Estrogen Receptor Transactivation Assay (ERTA) for 24 hours. A typical experimental design tests a 10-point concentration series (0.002 - 200 uM) for 8 compounds (96-well format)1 or 32 compounds (384-well format)2 in single technical replicate. AIME assay controls include trans-stilbene (bioactivated control) and ethylparaben (bioinactivated control). ERTA assay plate controls include 17-beta estradiol (positive control) and DMSO (solvent control). Experiments typically comprise a minimum of four experimental replicates (n=4)."}
{"smiles": "CNC(=O)Oc1cccc2c1OC(C)(C)C2", "AC50": "100 µM (active)"}
{"smiles": "Cc1ccc([N+](=O)[O-])cc1", "outcome": "inactive"}
{"smiles": "OCCCBr", "outcome": "inactive"}
{"smiles": "O=C(Nc1ccccc1)c1ccccc1I", "AC50": "38.4 µM (active)"}
{"smiles": "[O-][Cl+]O", "outcome": "inactive"}
{"smiles": "O=C(Oc1ccc(Br)cc1)N1CCN2CCC1CC2", "outcome": "inactive"}
{"smiles": "OCCOCCO", "outcome": "inactive"}
{"smiles": "CCOc1cccc(C2(N3CCN(c4ccccc4)CC3)CCC(C)CC2)c1", "note": "(stereo not given)", "outcome": "inactive"}
{"smiles": "C[N+](C)(C)CC1CO1", "note": "(stereo not given)", "outcome": "inactive"}
{"smiles": "CCCCCOC(=O)c1ccccc1C(=O)OCCCCC", "outcome": "inactive"}
